G9a block = blocks human histone lysine methyltransferase G9a; Q96KQ7; AID 504332; Potency, µM (top dose mostly 102 µM), actives largely listed as inhibitors; G9a H3K9 monomethylation, AlphaScreen, 2 h; 350,000 compounds, 8.8% hits; also: nearly all actives have a fitted effect of over 75% in size
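Using a bead-based AlphaScreen, monomethylated H3K9 product from 2 h room-temperature reactions (G9a 20 nM, peptide 500 nM, SAM 20 uM) was detected with 0.5 ug/mL rabbit anti-H3K9me1 antibody.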
JMJD2A Tudor inh = inhibitors of human JMJD2A Tudor domain; O75164; AlphaScreen JMJD2A-Tudor / H3K4me3 peptide binding; Potency, µM (highest dose often 114 µM), hits mostly inhibitors; 390,000 compounds, 4.4% hits; also: nearly all actives have a fitted effect of over 50% in size
Sfp PPTase inh = blocks B. subtilis Sfp PPTase activity. Q9F4F7. Biochemical Sfp PPTase activity, qHTS. Potency, µM, actives largely listed as inhibitors. 310,000 compounds, 3.5% hits;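 also: the enzyme is Sfp with the accession as filed and its product quenches rhodamine fluorescence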
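With Hepes-Na pH 7.6 buffer containing 10 mM MgCl2, Sfp (15 nM) modified BHQ-2-YbbR (12.5 uM) using rhodamine-CoA (5 uM). Two reads 30 minutes apart at 525/598 nm yielded each well's rate.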
HP1b chromo inh = HP1-beta chromodomain-methylated histone interaction inhibition | P83916 | AlphaScreen HP1-beta / biotin-H3K9me3 peptide binding | Potency, µM (titrated, usually from 114 µM), usual class: inhibitors | 390,000 compounds, 0.56% hits; also: nearly all actives have a fitted effect of over 70% in size
Target sequence (P83916 whole entry, looked up): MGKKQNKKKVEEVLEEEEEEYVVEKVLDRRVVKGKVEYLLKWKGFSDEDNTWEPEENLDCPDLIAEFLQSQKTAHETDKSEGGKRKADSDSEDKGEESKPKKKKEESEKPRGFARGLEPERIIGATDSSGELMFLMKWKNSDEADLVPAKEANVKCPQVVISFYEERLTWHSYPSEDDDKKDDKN
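Compound inhibition of the preformed complex between 50 nM HP1-beta and 50 nM biotinylated H3K9me3 peptide was read by AlphaScreen. Buffer was PBS pH 7.4 with 0.01% Tween-20. Incubations ran 30 min at room temperature, with 10 ug/mL donor/acceptor beads.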
BAZ2B inh = blocks human BAZ2B; Potency, µM (series often up to 114 µM), actives largely listed as inhibitors; AID 504333; 360,000 compounds, 4.4% hits; Q9UIF8; AlphaScreen BAZ2B-H3K14Ac peptide displacement; also: nearly all actives have a fitted effect of over 60% in size
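In this displacement format the biotinylated H3(5-23) peptide acetylated at Lys14 serves as ligand at 50 nM, with BAZ2B at 50 nM in PBS pH 7.4 containing 0.01% Tween-20. Donor and acceptor beads are 10 ug/mL final.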
Hits are given with their value; . = inactive; ? = inconclusive; / = no result shown; [ ] = another dose, or the depositor's remark. Sampled rows, rich in hits. Any-hit rate of the full collection: about 12%. Calls follow the shape of the dose curve; as a rule, active = well fitted curve in the direction sought with a large enough effect; inconclusive = small, poorly fitted or top-dose-only effect, or another doubt; inactive = no such curve, though single readings can be large; an effect the other way counts as inactive or inconclusive.

SMILES	G9a block	JMJD2A Tudor inh	Sfp PPTase inh	HP1b chromo inh	BAZ2B inh
COc1ccc2[nH]c3c(c2c1)CCN1C(=O)N([C@@H](C)C(=O)NC2CCN(Cc4ccccc4)CC2)C(=O)[C@]31C	/	?	.	.	50µM
COc1cc(CCC(=O)Nc2nnc(-c3cccnc3)s2)cc(OC)c1OC	39.8µM	.	.	.	.
Cc1cc(C(=O)COC(=O)c2ccc(Cl)c(S(N)(=O)=O)c2)c(C)n1C1CC1	50µM	?	/	?	?
COc1ccc(Nc2nc(N)nc(CN3CCC(C)CC3)n2)cc1	20µM	.	.	.	.
COCCn1c(C)cc(C2=NNC(=Nc3ccc(Cl)cc3Cl)SC2)c1C	?	.	56.2µM	.	.
COc1cc(/C=C(\C#N)c2nc3ccccc3n2C)cc(OC)c1O	22µM	.	.	.	.
Cc1ccc(S(=O)(=O)N(C)C)cc1NC(=S)N(CCC#N)Cc1cccnc1	.	.	?	.	.
O=C(Nc1cccc(S(=O)(=O)NC2=NCCC2)c1)c1cc(Cl)ccc1[N+](=O)[O-]	50µM	.	/	.	.
O=C(COc1ccccc1F)Nc1ccc2nc(SCC(=O)N3CCc4ccccc43)sc2c1	.	.	/	.	.
O=C1CCc2cc(S(=O)(=O)Nc3ccc(Cl)c(Cl)c3)c(F)cc2N1	/	.	/	/	/
COc1ccc(Cl)cc1NC(=O)c1cc2ccc3ccc(C)[nH]c3c2n1	?	.	/	.	.
CCOc1cc(OCC)c(C(=O)CCC(=O)O)cc1OCC	?	/	.	/	/
COc1ccc(-c2cc(C(F)(F)F)n3nc(C(=O)OC(C)C)cc3n2)cc1	.	.	/	.	.
Cc1ccc(Nc2c(-c3ccc(C)cc3)nc3c(C)cccn23)cc1	11.2µM	?	/	?	/
C/C=C/C(=O)N1CC2(CC(c3cccc(NC(=O)/C(C)=C/C)c3)=NO2)C[C@H]1C(N)=O (stereo not given in full)	.	.	.	.	.
CCOC(=O)CCCNC(=O)COC(=O)[C@@H]1CCCN1S(=O)(=O)c1ccc(Cl)cc1	50µM	.	.	.	.
CC(C)C1Nc2c(O)cc(Cl)c([N+](=O)[O-])c2C2C=CCC21 (stereo not given)	25µM	40µM	.	?	25µM
O=C(c1cc(Cl)ccc1F)N1CCCC(Nc2ccc3c(c2)OCCO3)C1 (stereo not given)	79.4µM	?	.	.	?
CCOC(=O)c1ccc(N2C(=O)CC(NC3CCN(C(=O)c4cccc(Cl)c4)CC3)C2=O)cc1 (stereo not given)	16µM	.	.	.	.
O=C(N/N=C/c1cc(Cl)cc([N+](=O)[O-])c1O)c1cc(-c2ccccn2)nc2ccccc12	.[12.7 µM]	44.7µM	.	?	?
COc1cc(NC(=O)COC(=O)Cn2cnc3c2c(=O)n(C)c(=O)n3C)cc(OC)c1	.	.	/	.	.
O=C(O)c1cccc(-c2ccc(/C=c3/sc4nc5ccccc5n4c3=O)o2)c1	7.94µM	22.4µM	?	?	25.1µM
CC1Cc2nc(SCC(=O)Nc3nccs3)n(C)c(=O)c2S1 (stereo not given)	?	.	50.1µM	.	.
O=C(/C=C/c1ccc(O)c(O)c1)O[C@H](Cc1ccc(O)c(O)c1)C(=O)O	?	/	50µM	/	3.5µM
